# Tests used:
# Test in all cases: DAPPL (digital affinity profiling via proximity ligation, sequencing); 10 mM Tris-HCl pH 7.5, 50 mM NaCl, 1 mM DTT, 4% glycerol, room temperature, 30 min; GST-TFs on glutathione beads, 16-mer random dsDNA library, 0.1% formaldehyde crosslink after washing; high values mean tight binding
# Conditions in all cases: protein: recombinant; tags: N-terminal GST; dsDNA, one strand shown
# FLI1 = target: T1, FLI1 (Homo sapiens, UniProt Q01543 1-452)
# T1 sequence: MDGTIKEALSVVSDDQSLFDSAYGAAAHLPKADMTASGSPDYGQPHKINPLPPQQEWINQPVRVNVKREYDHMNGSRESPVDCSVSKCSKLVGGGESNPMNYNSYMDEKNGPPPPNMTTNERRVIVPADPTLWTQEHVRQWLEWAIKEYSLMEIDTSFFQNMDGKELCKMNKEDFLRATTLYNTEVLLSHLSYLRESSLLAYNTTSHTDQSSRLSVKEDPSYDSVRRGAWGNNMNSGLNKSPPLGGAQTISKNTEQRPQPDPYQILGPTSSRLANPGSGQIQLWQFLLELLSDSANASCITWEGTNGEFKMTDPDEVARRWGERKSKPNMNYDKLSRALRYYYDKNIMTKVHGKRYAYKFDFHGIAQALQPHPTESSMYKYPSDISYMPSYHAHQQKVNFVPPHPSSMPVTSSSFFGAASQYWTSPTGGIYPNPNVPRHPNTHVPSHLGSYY
# Method in brief: (§1)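 Human transcription factors fused to GST were expressed in yeast, captured on glutathione beads, given DNA barcodes and pooled with a GST-only negative control. Pools were incubated with 200 nmole of a 16-mer random double-stranded DNA library in Tris/NaCl/DTT/glycerol buffer at room temperature for 30 min. They were then washed, crosslinked with 0.1% formaldehyde, proximity-ligated (BsaI/T4 ligase, 1 h, 37 °C), PCR-amplified and sequenced on an Illumina NextSeq500. Binding signal is each 6-mer's read frequency for a factor divided by its frequency for the GST control.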
# ELK1 = target: T2, ELK1 (Homo sapiens, UniProt P19419 1-428)
# T2 sequence: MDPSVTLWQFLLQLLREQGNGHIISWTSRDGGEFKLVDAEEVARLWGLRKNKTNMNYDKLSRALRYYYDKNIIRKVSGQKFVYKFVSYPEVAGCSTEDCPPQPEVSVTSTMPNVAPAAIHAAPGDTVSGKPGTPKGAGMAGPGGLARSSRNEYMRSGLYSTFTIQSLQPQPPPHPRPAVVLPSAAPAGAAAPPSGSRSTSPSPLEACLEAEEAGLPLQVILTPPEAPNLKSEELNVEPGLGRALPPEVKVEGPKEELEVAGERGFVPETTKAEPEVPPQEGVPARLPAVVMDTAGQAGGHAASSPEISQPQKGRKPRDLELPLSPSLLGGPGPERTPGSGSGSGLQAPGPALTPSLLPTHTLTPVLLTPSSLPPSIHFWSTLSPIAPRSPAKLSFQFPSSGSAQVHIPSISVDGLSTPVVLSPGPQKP
# Method in brief: as §1
# GABPA = target: T3, GABPA (Homo sapiens, UniProt Q06546 1-454)
# T3 sequence: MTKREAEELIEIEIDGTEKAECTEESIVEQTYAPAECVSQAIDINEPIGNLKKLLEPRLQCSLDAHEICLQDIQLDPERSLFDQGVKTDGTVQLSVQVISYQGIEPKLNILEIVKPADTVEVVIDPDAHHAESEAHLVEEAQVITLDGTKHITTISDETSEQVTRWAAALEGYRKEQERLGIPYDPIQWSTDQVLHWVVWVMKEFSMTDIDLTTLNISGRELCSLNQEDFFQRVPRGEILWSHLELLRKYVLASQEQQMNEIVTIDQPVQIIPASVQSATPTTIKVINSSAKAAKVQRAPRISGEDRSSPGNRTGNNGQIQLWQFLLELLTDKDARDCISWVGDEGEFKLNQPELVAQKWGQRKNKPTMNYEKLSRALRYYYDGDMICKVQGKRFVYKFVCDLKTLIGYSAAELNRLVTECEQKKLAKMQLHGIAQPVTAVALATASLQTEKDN
# Method in brief: as §1
# ERG = target: T4, ERG (Homo sapiens, UniProt P11308 1-479)
# T4 sequence: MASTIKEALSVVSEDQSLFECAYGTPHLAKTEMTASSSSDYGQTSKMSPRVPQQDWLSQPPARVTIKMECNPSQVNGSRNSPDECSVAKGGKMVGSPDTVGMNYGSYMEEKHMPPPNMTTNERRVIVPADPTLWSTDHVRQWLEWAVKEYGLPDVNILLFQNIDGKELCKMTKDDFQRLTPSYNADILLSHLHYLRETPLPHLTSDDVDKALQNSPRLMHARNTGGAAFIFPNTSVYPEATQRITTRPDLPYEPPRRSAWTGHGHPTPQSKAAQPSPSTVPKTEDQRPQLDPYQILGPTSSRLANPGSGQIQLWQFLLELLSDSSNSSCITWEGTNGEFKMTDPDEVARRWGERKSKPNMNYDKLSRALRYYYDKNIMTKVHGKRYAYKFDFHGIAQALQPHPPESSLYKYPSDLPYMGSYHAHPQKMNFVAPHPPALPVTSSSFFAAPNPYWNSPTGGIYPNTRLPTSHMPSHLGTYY
# Method in brief: as §1
# ELF1 = ELF1 (Homo sapiens, UniProt P32519 1-619)
# Method in brief: as §1
# EHF = target: T5, EHF (Homo sapiens, UniProt Q9NZC4 1-300)
# T5 sequence: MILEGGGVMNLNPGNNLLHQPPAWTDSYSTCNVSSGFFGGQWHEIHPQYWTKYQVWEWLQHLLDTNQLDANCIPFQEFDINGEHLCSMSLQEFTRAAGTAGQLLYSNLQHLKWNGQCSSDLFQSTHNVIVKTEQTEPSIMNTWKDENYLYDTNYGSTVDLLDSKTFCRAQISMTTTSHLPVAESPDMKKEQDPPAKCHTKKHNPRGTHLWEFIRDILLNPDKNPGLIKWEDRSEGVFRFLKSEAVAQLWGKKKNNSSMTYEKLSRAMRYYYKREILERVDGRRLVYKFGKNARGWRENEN
# Method in brief: as §1
# SPI1 = SPI1 (Homo sapiens, UniProt P17947 1-270)
# Method in brief: as §1
# SPIB = SPIB (Homo sapiens, UniProt Q01892 1-262)
# Method in brief: as §1
# ELK3 = target: T6, ELK3 (Homo sapiens, UniProt P41970 1-407)
# T6 sequence: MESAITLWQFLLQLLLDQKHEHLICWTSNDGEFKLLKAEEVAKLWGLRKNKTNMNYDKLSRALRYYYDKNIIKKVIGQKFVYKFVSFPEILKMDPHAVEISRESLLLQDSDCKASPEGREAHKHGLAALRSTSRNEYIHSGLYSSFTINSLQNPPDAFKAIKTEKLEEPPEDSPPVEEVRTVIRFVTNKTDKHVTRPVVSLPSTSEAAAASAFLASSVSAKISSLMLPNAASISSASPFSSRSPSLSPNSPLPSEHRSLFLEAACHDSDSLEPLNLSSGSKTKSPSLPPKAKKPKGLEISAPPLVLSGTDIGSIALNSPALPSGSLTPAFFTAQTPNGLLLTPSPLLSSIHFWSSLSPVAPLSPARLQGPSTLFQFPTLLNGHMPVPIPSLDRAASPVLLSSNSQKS
# Method in brief: as §1
# SPIB, sequence (Q01892 whole entry): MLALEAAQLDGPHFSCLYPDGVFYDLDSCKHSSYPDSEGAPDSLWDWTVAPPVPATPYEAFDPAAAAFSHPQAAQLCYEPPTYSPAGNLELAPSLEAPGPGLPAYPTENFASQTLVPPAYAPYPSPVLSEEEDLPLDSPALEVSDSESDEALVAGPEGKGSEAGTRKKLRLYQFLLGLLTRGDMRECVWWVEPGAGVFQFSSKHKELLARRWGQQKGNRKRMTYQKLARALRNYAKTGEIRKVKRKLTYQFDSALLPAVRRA
# ELF1, sequence (P32519 whole entry): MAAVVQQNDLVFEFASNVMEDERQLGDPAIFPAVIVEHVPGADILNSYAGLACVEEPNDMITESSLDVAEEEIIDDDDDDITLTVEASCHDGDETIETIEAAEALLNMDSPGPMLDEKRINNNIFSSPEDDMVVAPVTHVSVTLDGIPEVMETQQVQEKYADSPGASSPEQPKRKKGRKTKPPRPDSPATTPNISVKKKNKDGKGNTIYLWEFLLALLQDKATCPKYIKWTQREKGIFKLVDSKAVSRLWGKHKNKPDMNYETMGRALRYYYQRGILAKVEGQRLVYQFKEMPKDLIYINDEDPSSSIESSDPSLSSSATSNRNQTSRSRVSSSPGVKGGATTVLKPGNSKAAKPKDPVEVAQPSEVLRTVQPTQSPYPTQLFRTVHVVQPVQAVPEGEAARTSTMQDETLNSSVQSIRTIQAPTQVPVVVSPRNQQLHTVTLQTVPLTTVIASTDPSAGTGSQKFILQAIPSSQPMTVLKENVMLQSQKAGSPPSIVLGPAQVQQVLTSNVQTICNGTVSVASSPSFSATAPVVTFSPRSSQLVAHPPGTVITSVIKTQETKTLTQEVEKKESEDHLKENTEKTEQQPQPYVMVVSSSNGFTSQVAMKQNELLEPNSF
sequence,measurement,setting,value
CTTGGA,binding signal,FLI1,"1.28 fold enrichment (6-mer frequency, TF over GST control)"
same,binding signal,ELK1,"1.15 fold enrichment (6-mer frequency, TF over GST control)"
same,binding signal,GABPA,"1.16 fold enrichment (6-mer frequency, TF over GST control)"
same,binding signal,ERG,"1.17 fold enrichment (6-mer frequency, TF over GST control)"
same,binding signal,ELF1,"1.27 fold enrichment (6-mer frequency, TF over GST control)"
same,binding signal,EHF,"1.13 fold enrichment (6-mer frequency, TF over GST control)"
same,binding signal,SPI1,"1.14 fold enrichment (6-mer frequency, TF over GST control)"
same,binding signal,SPIB,"1.2 fold enrichment (6-mer frequency, TF over GST control)"
same,binding signal,ELK3,"1.17 fold enrichment (6-mer frequency, TF over GST control)"

# — paper PMC7862700, “An all-to-all approach to the identification of sequence-specific readers for epigenetic DNA modifications on cytosine”
